Sfp inh = inhibitors of Bacillus subtilis Sfp phosphopantetheinyl transferase | Q9F4F7 | Biochemical Sfp PPTase activity, qHTS | Potency, µM, without a hit: largest response in the series, negative = inhibition, most hits filed as inhibitors | 310,000 tested, 3.5% active | AID 1490;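 also: the enzyme is Sfp with the accession as filed and its product quenches rhodamine fluorescence; 0% = enzyme reaction without inhibitor and -100% = no enzyme wells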
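Compounds were incubated with enzyme (final 15 nM) for 15 min at room temperature before substrate addition started the reaction. Fluorescence at 525 nm excitation, 598 nm emission was recorded immediately and after 30 minutes.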
RORgamma inh = blocks mouse ROR gamma transcriptional activity; P51450; Drosophila S2 Gal4-RORgamma UAS-luciferase reporter, 20 h; Potency, µM (top dose mostly 53.6 µM), for inactives: top-dose activity change, negative = inhibition, actives largely listed as inhibitors; 310,000 tested, 5.4% active; AID 2551; also: nearly all actives have a fitted effect of over 60% in size
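Schneider cells (Drosophila), stable Gal4 DBD–ROR gamma + UAS-luc; 1 hr cmpd preincubation; Cu2+ induction 700 uM final; 20 hr ambient; luminescence.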
ALDH1A1 block = blocks purified human ALDH1A1 activity; AID 1030; 220,000 tested, 7.3% active; Potency, µM (highest dose often 75.3 µM), without a hit: at the top dose activity, negative = inhibition, most hits filed as inhibitors; Purified ALDH1A1, NADH fluorescence, propionaldehyde substrate; active = well fitted inhibition curve with a large enough effect, not every such curve was filed as active; inconclusive = small, poorly fitted or top-dose-only effect, or another doubt; inactive = no such curve, though single readings can be large or run the other way;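 also: plate controls were no enzyme wells and a reference inhibitor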
Gal4-VP16 FLuc = inhibits Gal4-VP16 luciferase reporter, ROR gamma counter-screen | 310,000 tested, 3.5% active | AID 2546 | Potency, µM (series often up to 53.6 µM), without a hit: at the top dose activity, negative = inhibition, hits mostly inhibitors | Drosophila S2 Gal4-VP16 UAS-luciferase, luminescence, 20 h;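 also: Gal4-VP16 expression switched on by copper sulfate through the metallothionein promoter; nearly all actives have a fitted effect of over 50% in size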
PLK1 PBD inh = PLK1 (human) polo-box domain binding inhibition; Plk1 PBD binding of FITC phosphopeptide, fluorescence polarization; AID 720504; P53350; Potency, µM, without a hit: max response, negative = inhibition, hits mostly inhibitors; 360,000 tested, 2.8% active; also: series mostly up to about 57 µM; nearly all actives have a fitted effect of over 65% in size
Target sequence (P53350 whole entry, looked up, the tested form may be a part): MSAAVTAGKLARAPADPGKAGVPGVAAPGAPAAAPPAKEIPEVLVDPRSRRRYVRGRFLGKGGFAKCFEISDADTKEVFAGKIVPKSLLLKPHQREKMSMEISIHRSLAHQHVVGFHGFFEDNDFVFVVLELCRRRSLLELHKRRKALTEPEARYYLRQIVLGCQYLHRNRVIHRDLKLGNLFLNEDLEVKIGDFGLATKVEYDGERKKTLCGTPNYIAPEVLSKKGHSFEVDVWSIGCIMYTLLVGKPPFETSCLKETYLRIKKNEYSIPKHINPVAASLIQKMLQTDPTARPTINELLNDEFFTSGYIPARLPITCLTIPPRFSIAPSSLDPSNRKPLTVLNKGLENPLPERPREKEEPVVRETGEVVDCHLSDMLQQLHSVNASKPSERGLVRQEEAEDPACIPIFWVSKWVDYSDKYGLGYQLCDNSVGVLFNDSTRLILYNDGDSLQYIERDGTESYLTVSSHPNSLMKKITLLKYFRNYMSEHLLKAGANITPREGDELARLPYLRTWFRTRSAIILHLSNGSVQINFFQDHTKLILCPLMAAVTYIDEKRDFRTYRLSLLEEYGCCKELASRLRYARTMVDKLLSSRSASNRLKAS
The depositor's hits bear a star; ? = inconclusive; . = not tested or not shown; ! = repeats disagree; [ ] = dose if it differs, or a comment. In the library only some 12% were active in any assay of this set; here they are far more common. Unless noted, calls follow the shape of the dose curve; as a rule, active = well fitted curve in the direction sought with a large enough effect; inconclusive = small, poorly fitted or top-dose-only effect, or another doubt; inactive = no such curve, though single readings can be large; an effect the other way counts as inactive or inconclusive. Unless noted, % is scaled to controls: 0 for no effect and ±100 for the full control effect; potency is read from the fitted curve at half-maximal effect.

SMILES | Sfp inh | RORgamma inh | ALDH1A1 block | Gal4-VP16 FLuc | PLK1 PBD inh
O=C1c2ccccc2C(=O)N1SC1CCCCC1 | 10µM* | ? | 1.4µM* | ? | 1.9µM*
COc1ccc(C=O)cc1O | 2% | -2% | ? | 8% | -1%
C/C(=N\NC(=O)c1ccccc1Cl)c1c(O)n(C2CCCCC2)c(=O)[nH]c1=O | 11% | 7.1µM* | . | 11µM* | -7%
COc1cc2c(cc1O)C[C@H]1c3c(cc(OC)c(O)c3-2)CCN1C | -32% | -35% | ? | -13% | .
CC1CCCCC1n1c(-c2cccnc2)n[nH]c1=S (stereo not drawn) | 8% | 10µM* | -2% | ? | -4%
Fc1ccc(Cn2nnnc2CN2CCC(n3nnc4cc(C(F)(F)F)ccc43)CC2)cc1 | 12% | 12% | . | -18% | -1%
CC(C)c1ccc(N2C(=O)NC(=O)/C(=C/c3cnc(-c4ccccc4)nc3)C2=O)cc1 | 56µM* | 10% | 19µM* | 2% | 12µM*
Cc1nonc1OCCNCCNc1ccc([N+](=O)[O-])c2cccnc12 | -13% | 1.8µM* | ? | 5µM* | -2%
CCCCC/C=C\C/C=C\C/C=C\C/C=C\CCCC(=O)OCCN | 63µM* | 9% | ? | ? | .
COc1ccc(CN2C(=O)NC(=O)/C(=C\c3cccc(OC)c3OC)C2=O)cc1 | 79µM* | -14% | ? | -4% | 30µM*
COc1ccc(OC)c(C2C(C#N)=C(N)Oc3c2c(C)nn3-c2ccc(C)cc2)c1 (stereo not drawn) | 17% | ? | ? | 14% | 30µM*
CCC1C2CC3C4N(C)c5ccccc5[C@]45CC(C2C5O)N3C1O (stereo partly drawn) | 10% | 3% | 10% | -2% | .
C[C@@H](Cc1ccc(O)cc1)NC[C@@H](O)c1cc(O)cc(O)c1 | 18% | 17%[16.9 µM] | -1%[20.9 µM] | -4%[17 µM] | .
CC(C)(C)c1[nH]nc2c1C(c1ccoc1)C(C#N)=C(N)O2 (stereo not drawn) | 7% | 29% | 16µM* | -3% | -4%
N#CC(C#N)=C(C#N)c1ccc(Nc2ccccc2)cc1 | ? | ? | . | 14µM* | -17%
CC1CCN(C(=O)CCl)CC1 | 14% | -8% | 0.35µM* | 16% | -12%
O=[N+]([O-])c1ccc(N2CCCC2)c2ncccc12 | 11% | -2% | -11% | -7%[10 µM] | -10%
NC(CCCCCP(=O)(O)O)C(=O)O (stereo not drawn) | . | . | 6% | . | .
Cc1ccc(-n2c(C)cc(/C=C3/C(=O)NC(=O)N(C)C3=O)c2C)cc1 | -17% | 9% | ? | -2% | -14%
CCCCCCC(=O)N/N=C/c1c(O)n(CCCC)c(=S)[nH]c1=O | 21% | ? | 9% | -24% | -10%
CC12CCC3C(CC=C4CC5(CCC43C)OCCO5)C1CCC2=O (stereo not drawn) | 13% | -26% | -2% | -12% | -14%
O=C1CC2OCC=C3CN4CC[C@]56c7ccccc7N1[C@H]5[C@H]2C3C[C@H]46 (stereo partly drawn) | 5% | 4% | -7% | -1% | .
ClCC(Cl)Cl | . | -5% | -7% | -8% | .
Cc1ccc(NC(=O)Cn2c(=O)oc3ccccc32)cc1C | -3% | 9%[1.91 µM] | . | 5% | 21µM*
O=C(CNC(=O)c1ccc(Br)cc1)NCC(=O)OCC(=O)c1ccc([N+](=O)[O-])cc1 | -30% | -3% | 1µM* | ? | -8%
SMILES | Sfp inh | RORgamma inh | ALDH1A1 block | Gal4-VP16 FLuc | PLK1 PBD inh
CC(C)Oc1cc(-n2nc(C(C)(C)C)oc2=O)c(Cl)cc1Cl | 2% | 35% | . | ? | .
Cc1nn(-c2ccccc2)c(Cl)c1C1C(C#N)=C(N)Oc2c1c(=O)oc1ccccc21 (stereo not drawn) | 11% | 1% | -4% | 3% | 0%
COc1ccc(NC(=O)N2CCC3(CC2)OCCO3)cc1 | 13% | -3% | 10% | 20% | 27µM*
COc1ccc(C(=O)C2CCCN(C3CSCCSC3)C2)c(C)c1 (stereo not drawn) | 22% | 10µM* | 14µM* | 2% | -5%
O=c1c2ccccc2nc(-c2ccco2)n1-c1ccncc1 | 4% | ? | 28µM* | 5% | 0%
O=C1NC(=O)N(Cc2ccccc2)C(=O)/C1=C/c1cnc(-c2ccccc2)nc1 | 56µM* | 1% | 14% | -1% | 6.7µM*
